# According to publication PMC5540273 (PLoS ONE, 2017):
# What was measured:
# Conditions in all cases: concentration: 1 μM, replicates: in singlicate; n = 1
# MEK5 = system: T1, MEK5
# T1 construct: gene MAP2K5
# MEK6 = system: T2, MEK6
# T2 construct: gene MAP2K6
# MELK = system: MELK
# MERTK = system: MERTK
# MET = system: MET
# MINK = system: T3, MINK
# T3 construct: gene MINK1
# MKK7 = system: MKK7
# MKNK1 = system: MKNK1
# MKNK2 = system: MKNK2
# MLCK = system: T4, MLCK
# T4 construct: gene MYLK3
# MLK1 = system: T5, MLK1
# T5 construct: gene MAP3K9
# MLK2 = system: MLK2
# MLK3 = system: MLK3
# MRCKA = system: MRCKA
# MRCKB = system: T6, MRCKB
# T6 construct: gene CDC42BPB
# MST1R = system: MST1R
# MST1 = system: T7, MST1
# T7 construct: gene STK4
# MST2 = system: T8, MST2
# T8 construct: gene STK3
# MST3 = system: T9, MST3
# T9 construct: gene STK24
# MST4 = system: MST4
# 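Also: KINOMEscan kinase panel screen.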
SMILES,%Inh (MEK5),%Inh (MEK6),%Inh (MELK),%Inh (MERTK),%Inh (MET),%Inh (MINK),%Inh (MKK7),%Inh (MKNK1),%Inh (MKNK2),%Inh (MLCK),%Inh (MLK1),%Inh (MLK2),%Inh (MLK3),%Inh (MRCKA),%Inh (MRCKB),%Inh (MST1R),%Inh (MST1),%Inh (MST2),%Inh (MST3),%Inh (MST4)
CC(C)(C)c1ccc(C(=O)Nc2cn3cc(-n4ccnc4)ccc3n2)cc1,99%,0%,0%,0%,0%,18%,0%,8%,0%,19%,18%,0%,0%,28%,0%,28%,7%,3%,0%,0%
Cc1ccc(NC(=O)c2ccc(Cl)c(Cl)c2)cc1-c1ccc(C(=O)Nc2ccncc2)cc1 [GSK1398460],27%,5%,0%,36%,0%,6%,0%,11%,0%,0%,7%,16%,20%,25%,32%,31%,8%,0%,6%,0%
COc1ccc(NC(=O)c2ccoc2)cc1-c1ccc(C(=O)NCC2CC2)cc1 [GW810437],41%,16%,29%,0%,0%,7%,0%,0%,13%,0%,0%,25%,0%,0%,19%,0%,22%,8%,1%,0%
CN(c1ccc(NC(=O)Nc2cccc(Cl)c2)cc1)c1ccnc(N)n1.Cl [GW830707],48%,0%,11%,0%,1%,0%,17%,52%,95.6%,10%,0%,7%,0%,0%,17%,22%,0%,11%,0%,16%
Cn1cc(-c2ccc3c(c2)CCN3C(=O)Cc2cc(F)cc(C(F)(F)F)c2)c2c(N)ncnc21 [GSK2635225],33%,0%,0%,63%,21%,7%,4%,0%,2%,0%,78%,42%,72%,5%,0%,19%,39%,10%,0%,0%
COc1cccc(-c2nc(-c3ccccc3)[nH]c2-c2ccncc2)c1 [SB-610250],26%,100%,14%,9%,0%,10%,0%,22%,5%,0%,0%,0%,0%,41%,0%,23%,8%,0%,0%,0%
Nc1ncnc2scc(-c3ccc(NC(=O)Cc4cc(F)ccc4F)cc3)c12.O=C(O)C(F)(F)F [SB-731254-M],99.7%,11%,4%,14%,0%,35%,0%,0%,47%,60%,0%,28%,34%,0%,4%,20%,42%,0%,30%,24%
Cn1cc(-c2cnc(N)c3c(-c4ccc5c(c4)CCN5C(=O)Cc4ccccc4)csc23)cn1 [GSK2593074],99.8%,7%,0%,90%,79%,16%,0%,0%,0%,0%,14%,25%,14%,10%,10%,12%,97.8%,100%,7%,33%
